This is a sample that favours compounds with a hit; in the whole collection about 2.5% have one here.
Pol iota inh: inhibitors of human DNA polymerase iota; AID 588590; Pol iota fluorescent replication assay, 10 min; Potency, µM (doses to about 115 µM), actives largely listed as inhibitors; actives 1% (n = 390,000); Q9UNA4
Target sequence (Q9UNA4 whole entry, looked up): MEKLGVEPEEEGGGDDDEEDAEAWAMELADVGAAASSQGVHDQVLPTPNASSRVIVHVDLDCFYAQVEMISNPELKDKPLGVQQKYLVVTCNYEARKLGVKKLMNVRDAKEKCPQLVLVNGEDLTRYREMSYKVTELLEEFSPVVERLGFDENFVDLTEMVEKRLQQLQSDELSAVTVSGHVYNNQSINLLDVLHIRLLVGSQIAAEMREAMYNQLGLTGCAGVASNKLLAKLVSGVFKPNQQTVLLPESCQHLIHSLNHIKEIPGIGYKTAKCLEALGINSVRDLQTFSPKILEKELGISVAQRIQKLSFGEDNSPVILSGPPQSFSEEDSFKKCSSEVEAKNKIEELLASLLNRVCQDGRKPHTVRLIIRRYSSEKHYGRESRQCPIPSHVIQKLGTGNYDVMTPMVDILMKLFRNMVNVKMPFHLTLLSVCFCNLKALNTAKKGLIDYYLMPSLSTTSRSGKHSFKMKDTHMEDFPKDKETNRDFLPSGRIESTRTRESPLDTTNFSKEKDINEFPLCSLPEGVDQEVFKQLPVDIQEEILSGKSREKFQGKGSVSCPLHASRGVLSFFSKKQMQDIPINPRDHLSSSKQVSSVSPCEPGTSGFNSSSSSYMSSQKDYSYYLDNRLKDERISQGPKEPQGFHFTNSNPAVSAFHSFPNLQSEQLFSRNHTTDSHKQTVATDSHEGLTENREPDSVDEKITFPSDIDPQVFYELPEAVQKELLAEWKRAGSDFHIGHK
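Fluorescent replication assay read twice, at 0 min and 10 min after adding 50 nM (final) substrate. Enzyme (10 nM) and compounds were first incubated 15 min at room temperature; enzyme-free buffer wells were negative controls.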
WRN helicase inh: WRN helicase (human) inhibition; Q14191; WRN helicase unwinding, fluorescent forked duplex, kinetic; Potency, µM (highest dose often 114 µM), most hits filed as inhibitors; actives 0.46% (n = 360,000); AID 651768; further: nearly all actives have a fitted effect of over 55% in size
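Fluorescence dequenching readout, ex 525 nm/em 598 nm, kinetic mode: forked duplex DNA (100 nM final) with adjacent fluorophore and quencher unwound by WRN (20 nM final) with 2 mM ATP. Compound preincubation 15 min, room temperature.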
L3MBTL1 block: inhibitors of human L3MBTL1; Q9Y468; AlphaScreen L3MBTL1–H3K9me1 peptide binding; Potency, µM (series often up to 57.1 µM), most hits filed as inhibitors; actives 0.66% (n = 230,000); AID 485360; further: nearly all actives have a fitted effect of over 60% in size
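First, the protein-peptide complex forms for 30 min at room temperature (L3MBTL1 50 nM, biotinylated H3K9me1 peptide 75 nM). Next, compounds are pin-transferred and incubated 30 min. Finally, AlphaScreen beads are added and read after 30 min.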
Pol kappa inh-1: inhibitors of human DNA polymerase kappa; Potency, µM (series often up to 107 µM), hits mostly inhibitors; actives 0.53% (n = 400,000); purified Pol kappa, fluorescent DNA synthesis assay, 10 min; Q9UBT6
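Pol kappa 10 nM + cpd, 15 min RT; start w/ substrate 50 nM final; fluorescence kinetic read, 0 and 10 min. Neg ctrl: buffer, no enzyme.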
Pol eta inh-1: inhibitors of human DNA polymerase eta; Q9Y253; recombinant Pol eta, fluorescent DNA replication assay; AID 588591; actives 1.2% (n = 390,000); Potency, µM (highest dose often 114 µM), actives largely listed as inhibitors
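Fluorescent replication assay: 50 nM final substrate added after a 15 min room-temperature compound preincubation with 10 nM enzyme. Signal taken at 0 min and again at 10 min.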
Pol beta inh: DNA polymerase beta (human) inhibition; Pol beta primer extension/strand displacement, fluorescence kinetic; Potency, µM (doses to about 114 µM), hits mostly inhibitors; actives 1.3% (n = 340,000); AID 485314
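Enzyme-only controls used 10 nM Pol beta; buffer lacking enzyme served as negative control. Compound preincubated 15 min, then 50 nM substrate added; 0 and 10 min reads at room temperature.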
GALK confirm: galactokinase (human) inhibition, confirmation | shares compounds with Pol eta inh-1 | purified GALK, Kinase-Glo ATP depletion luminescence | Potency, µM (highest dose often 115 µM), actives largely listed as inhibitors | actives 70% (n = 150) | AID 2015
GALK redox cs: redox cycling activity in phenol red-HRP assay. shares compounds with Pol eta inh-1. Phenol red-HRP H2O2 redox cycling, absorbance 600 nm. Potency, µM (titrated, usually from 115 µM), most hits filed as inhibitors. actives 40% (n = 150). AID 2035
HEK293 viability: counter-screen for GALK inhibitors: HEK293 cell cytotoxicity | shares compounds with Pol eta inh-1 | HEK-293 viability, ATP luminescence (CellTiter-Glo), 24/48 h | Potency, µM (highest dose often 46.1 µM), actives largely listed as inhibitors | actives 10% (n = 170)
Pol kappa inh-2: Pol kappa (human) inhibition, cherry-pick confirmation; shares compounds with Pol eta inh-1; purified Pol-kappa, fluorescent strand-displacement substrate; Potency, µM, usual class: inhibitors; actives 76% (n = 920); AID 720501
Pol eta inh-2: Pol eta (human) inhibition, cherry-pick confirmation; Potency, µM, hits mostly inhibitors; shares compounds with Pol eta inh-1; actives 64% (n = 2,600); Pol eta primer extension, TAMRA/BHQ fluorescence, 10 min
A number is an active result; 0 = inactive; ? = inconclusive; - = not tested or not shown; [ ] = remark or other dose. The call rests on the fitted dose curve; in most records, active means well fitted curve in the direction sought with a large enough effect; inconclusive means small, poorly fitted or top-dose-only effect, or another doubt; inactive means no such curve, though single readings can be large; an effect the other way counts as inactive or inconclusive.

SMILES	Pol iota inh	WRN helicase inh	L3MBTL1 block	Pol kappa inh-1	Pol eta inh-1	Pol beta inh	Pol eta inh-2	others
Cc1cc(C)cc(NC(=O)CSc2nc3c(oc4ccccc43)c(=O)n2-c2ccccc2F)c1	0	-	-	0	0	0	-
N#CC1=C2SCN(Cc3ccccc3)CN2C(=O)CC1c1cccs1 (stereo not given)	?	0	0	0	0	?	-
O=C(O)c1cc(N/N=C/c2ccc(N3CCOCC3)cc2)ccc1Cl	?	?	0	?	50µM	?	85
COc1cc(/C=C(\C#N)C(=O)Nc2cccc(C(=O)O)c2)ccc1OCc1ccc(C)cc1	0	0	-	0	0	?	-
CC(=O)Nc1ccccc1C(F)(F)F	0	0	0	0	0	0	-
CN(Cc1ccccc1)Cc1nc2c(c(=O)n(C)c(=O)n2C)n1Cc1ccc(Cl)cc1	0	0	0	0	0	0	-
COc1ccc(CNC(=O)c2cccc3c2C(=O)N(Cc2cccnc2)C3)cc1	0	0	-	0	0	0	-
O=C(/C=C/c1ccc([N+](=O)[O-])cc1)Nc1cccc(C(=O)Nc2ccccc2C(=O)O)c1	?	31.6µM	?	0	28.2µM	?	23.9
Cc1ccc(S(=O)(=O)N2CCCC2C(=O)OCc2ccccc2)cc1 (stereo not given)	0	0	0	0	0	0	-
Cc1cc(C)c2cc(C)c(SCC(=O)NCc3ccco3)nc2c1	?	0	0	0	0	0	-
O=C(CCC(=O)c1ccc(Oc2ccccc2)cc1)Nc1cccc(Cl)c1	0	0	0	0	0	0	-
COc1ccccc1NC(=O)CCNS(=O)(=O)c1ccc2c(c1)CCCC(=O)N2	0	-	-	0	0	0	-
COc1ccc(C(=O)NNC(=S)NC(=O)/C=C/c2cccs2)cc1	0	0	0	0	0	0	-
O=Cc1ccc(-c2cccc(C(=O)O)c2)o1	?	0[11.6 µM]	?	?	10µM	?	47.8
COc1ccc(NC(=O)/C(C#N)=C/c2ccc(-c3ccc(Cl)c(C(=O)O)c3)o2)cc1	?	0[11.6 µM]	0	0	22µM	0	-	Pol kappa inh-2=?
Cc1c(C(=O)N2CCCCC2)c(S(=O)(=O)NCCc2ccc(Cl)cc2)c(C)n1C	0	0	-	0	0	0	-
Cc1c(C(=O)Nc2cccc(F)c2)oc2c1-c1nn(Cc3c(F)cccc3Cl)cc1CC2	0	-	-	0	89.1µM	0	-	Pol kappa inh-2=47.4
Cc1ccc(S(=O)(=O)N/N=C\c2ccc(C)o2)cc1	?	0[11.6 µM]	?	?	44.7µM	39.8µM	67.5
CCOc1cc(/C=C(/C#N)c2nc3ccccc3[nH]2)ccc1OCc1ccc(C(=O)O)o1	0	?	0	?	7.94µM	39.8µM	30.1	Pol kappa inh-2=33.6
O=C(Nc1ccc(S(=O)(=O)Nc2ncccn2)cc1)c1ccc(S(=O)(=O)N2CCCC2)cc1	0	0	?	0	0	0	-
CC(=O)c1ccc(NC(=S)Nc2cccc3cnccc23)cc1	0	0	-	0	0	?	-	GALK confirm=?;GALK redox cs=10.6µM;HEK293 viability=0
COc1ccc2nc(C)cc(SCC(=O)N/N=C/c3cccc4ccccc34)c2c1	0	0	0	0	?	0	-
O=C(Cc1ccc(Br)cc1)N/N=C/c1ccc(-c2cccc(C(=O)O)c2)o1	0	0[11.6 µM]	?	?	22.4µM	?	30.1
Cc1noc(C)c1S(=O)(=O)N1CCC(C(N)=O)CC1	0	0	-	0	0	0	-
COc1cc(Cl)c(C)cc1NC(=O)c1cc2c(s1)-c1c(C)cccc1OC2	0	-	-	0	0	0	-
SMILES	Pol iota inh	WRN helicase inh	L3MBTL1 block	Pol kappa inh-1	Pol eta inh-1	Pol beta inh	Pol eta inh-2	others
Cc1ccc(C(=O)COC(=O)c2cc(=O)[nH]c3ccccc23)cc1C	0	0[11.6 µM]	0	0	50.1µM	0	67.5
CCOc1ccc(-c2cc(C)n3nc(C(N)=O)cc3n2)cc1	28.2µM	?	-	0	22.4µM	?	?
O=C(O)c1ccc(S(=O)(=O)N[C@H](Cc2ccc(O)cc2)C(=O)O)cc1	-	-	?	-	-	-	34
O=C1c2ccccc2C(=O)c2c(O)c(O)cc(O)c21	79.4µM	0	?	50.1µM	31.6µM	-	42.6	Pol kappa inh-2=75.2
Cc1ccc(C(=O)N/C(=C/c2ccco2)C(=O)NCc2ccco2)cc1	?	?	-	?	31.6µM	35.5µM	75.7	Pol kappa inh-2=59.7
CC1(OC(=O)CCc2ccccc2)C(=O)C=C2C=C3CCCN3C=C2C1=O (stereo not given)	13µM	0[11.6 µM]	-	?	45µM	45µM	?
CCOC(=O)Cc1nnc(NC(=O)CSc2nnc3c(n2)[nH]c2ccccc23)s1	25.1µM	?	-	79.4µM	20µM	17.8µM	42.6
CCCOc1ccc(Cc2nn3c(=O)/c(=C/c4ccco4)sc3nc2=O)cc1	6.31µM	56.2µM	?	8.91µM	25.1µM	25.1µM	?
Cc1c(CCC(=O)NCCCCCC(=O)O)c(=O)oc2cc3occ(-c4ccccc4)c3cc12	44.7µM	?	-	?	22.4µM	?	53.6	Pol kappa inh-2=?
COc1ccc(OC)c(NC(=O)CCNS(=O)(=O)c2cccc3nonc23)c1	0	0	-	0	0	0	-
O=C(O)c1cccc(NC(=O)c2ccc3c(c2)C(=O)N(Cc2ccco2)C3=O)c1	50µM	0[11.6 µM]	0	?	18µM	?	43	Pol kappa inh-2=67
Cc1ccc(C2(C)NC(=O)N(CC(=O)Nc3ccc(-c4nc5ccc(C)cc5s4)cc3)C2=O)cc1 (stereo not given)	0	0	-	0	0	0	-
Cn1cc(/C=N/NC(=O)c2cc3cc(Br)ccc3o2)c2ccccc21	0	0	-	0	0	0	-
CCc1ccc(OCc2nnc(SCC(=O)N3CCOCC3)o2)cc1	0	0	0	0	0	0	-
O=C(CCl)N1N=C(c2ccco2)CC1c1ccco1 (stereo not given)	3.16µM	56.2µM	-	22.4µM	10µM	25.1µM	60.1
Cn1c(-n2cccc2)c(-c2c(-c3ccccc3)[nH]c3c2c(=O)[nH]c(=O)n3C)c(=O)[nH]c1=O	79µM	-	14µM	?	79µM	16µM	-	Pol kappa inh-2=?
Cc1cccc(-n2c3nc(=O)[nH]c(=O)c-3cc3cc([N+](=O)[O-])ccc32)c1	?	0	0	0	20µM	0	47.8

Bioassay records from PubChem BioAssay.
